# Experimental data published in PubChem BioAssay AID1777 (Sanford-Burnham Center for Chemical Genomics, 2009).
# Out of some 280,000 compounds screened, about 50 (0.02%) were called active. Rule as the data show it: active = activation above about 50% (passing the limit was not always enough); inactive = the rest. What follows is part of a selection rich in actives, with near analogues and random picks from the rest. Entries with a potency or affinity are not part of this list.
# Target: Kappa-type opioid receptor (Homo sapiens) (UniProt P41145)
# Test: kappa opioid receptor activators – cell-based, luminescence, uHTS, primary screen (AID 1777)
# Conditions: KOR beta-arrestin recruitment, at 10 µM, stronger effect = higher value
# Kappa-type opioid receptor (Homo sapiens), sequence (P41145 whole entry, looked up): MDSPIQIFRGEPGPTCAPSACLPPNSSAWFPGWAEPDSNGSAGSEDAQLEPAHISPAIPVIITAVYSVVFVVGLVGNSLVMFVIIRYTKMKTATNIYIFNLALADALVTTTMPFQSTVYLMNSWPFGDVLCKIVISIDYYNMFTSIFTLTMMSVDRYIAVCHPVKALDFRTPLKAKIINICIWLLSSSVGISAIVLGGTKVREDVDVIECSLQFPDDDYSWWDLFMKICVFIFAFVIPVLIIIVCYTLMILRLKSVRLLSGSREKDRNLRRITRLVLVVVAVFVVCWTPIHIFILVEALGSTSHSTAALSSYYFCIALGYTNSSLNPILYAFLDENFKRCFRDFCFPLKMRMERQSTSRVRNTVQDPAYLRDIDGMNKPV
row,Structure (SMILES),activation
1,CCCC(=O)NC(c1ccc(Cl)cc1Cl)c1ccc2cccnc2c1O (stereo not given),-5.3% (inactive)
2,CCC(C)(C(=O)NC1CCCC1)N(C)C(=O)c1ccccn1 (stereo not given),-0.7% (inactive)
3,CCCCN(C(=O)c1cc(CC)c(C)s1)c1c(N)n(CC(C)C)c(=O)[nH]c1=O,-0.3% (inactive)
4,O=C(c1ccccc1Cl)N(Cc1ccc(Br)cc1)N1C(=O)CCCC1=O,-1% (inactive)
5,CC(C)C[C@H](NC(=O)c1nc[nH]c1C(=O)N[C@@H](CCCCNC(=O)OC(C)(C)C)C(=O)OC(C)(C)C)C(=O)OC(C)(C)C,5.3% (inactive)
6,Brc1ccc(CSc2nnc(-c3cnccn3)n2Cc2ccco2)cc1,41.3% (inactive)
7,N#C/C(=C\c1ccc(-c2nc3ccccc3s2)o1)C(N)=O,0.2% (inactive)
8,Cn1c(=O)c2c(nc(Oc3ccc4c(c3)OCO4)n2Cc2ccc(Cl)cc2)n(C)c1=O,62.7% (inactive)
9,CCC(C)(C(=O)NC1CCCCC1)N(Cc1ccco1)C(=O)CNC(=O)c1ccccc1 (stereo not given),1.6% (inactive)
10,O=C(c1ccc(Cl)cc1)N(Cc1ccc(Br)cc1)N1C(=O)CCC1=O,1.3% (inactive)
11,Cn1c(=O)c2c(nc(Oc3ccc4c(c3)OCO4)n2Cc2ccc(F)cc2)n(C)c1=O,67.5% (active)
12,Cc1cc(C)c2cc(CN(Cc3ccc4c(c3)OCO4)Cc3nnnn3Cc3ccco3)c(=O)[nH]c2c1,83.5% (active)
13,O=C(NCc1cnc2ccccn12)C1CCC(=O)N(Cc2ccccc2F)C1 (stereo not given),-0.5% (inactive)
14,Cc1cccc(-n2ccnc2CN2CCN(C(C)C)C(CCO)C2)c1 (stereo not given),8% (inactive)
15,O=C(c1ccc(S(=O)(=O)N2CCCC2)cc1)N1CCC(CN2C(=O)c3cccc4cccc(c34)C2=O)CC1,0.7% (inactive)
16,COc1ccc(S(=O)(=O)N2CCCC(C(=O)NC3CCCC3)C2)cc1OC (stereo not given),-2.8% (inactive)
17,Cc1ccc(C(=O)NCCN2C3=NC[C@H](C)N3C[C@H]2Cc2ccc(O)cc2)cc1Br,25.2% (inactive)
18,O=C(CN1CCN(c2ccc(F)cc2)CC1)Nc1cccnc1Cl,0.4% (inactive)
19,O=C(c1ccc2c3n(nc2c1)-c1ccccc1CO3)N1CCOCC1,0.7% (inactive)
20,Cc1cccc(N2CCN(C(=O)c3cccc(N4CCCC4=O)c3)CC2)c1C,-3.4% (inactive)
21,Cc1ccc(O)c(N=Nc2ccc(S(=O)(=O)N3CCCC3)cc2)c1,-0.2% (inactive)
22,O=C(Nc1nc(-c2ccccc2)cs1)c1ccccc1NS(=O)(=O)c1ccc(F)cc1,111% (active)
23,Cn1c(=O)oc2cc(S(=O)(=O)N3CCN(c4ccc(F)cc4)CC3)ccc21,-1.1% (inactive)

row,Structure (SMILES),activation
1,O=C(c1cnccn1)N(Cc1cccs1)C1(C(=O)NC2CCCCC2)CCCCC1,64.7% (active)
2,CCOC(=O)Cn1cnc2c(nnn2-c2ccccc2)c1=O,-1% (inactive)
3,CCC(C)(C)N=C(NC#N)Nc1cccnc1,87.5% (active)
4,Cc1cccc2cc(CN(Cc3cccs3)C3(c4nnnn4C4CCCC4)CCCC3)c(=O)[nH]c12,9.6% (inactive)
5,Nc1ccc(C2(c3ccc(N)cc3)C(=O)Nc3ccccc32)cc1,0.1% (inactive)
6,O=C(Cc1cccs1)N(Cc1cccs1)C1(C(=O)NC2CCCC2)CCCCC1,-2.8% (inactive)
7,Clc1cccc(CSc2nnc(-c3cccnc3)n2Cc2ccco2)c1,-4.9% (inactive)
8,COc1ccccc1CN(Cc1cc2cc(C)ccc2[nH]c1=O)Cc1nnnn1Cc1ccco1,-3.4% (inactive)
9,COc1cc(OC)cc(C(=O)NCC(=O)N2CCCCC2)c1,-0.7% (inactive)
10,CC[n+]1c(-c2ccc(C)cc2)csc1Nc1c(C)n(C)n(-c2ccccc2)c1=O,-4.9% (inactive)
11,CC(C)OCCCNC(=O)C(Cc1ccccc1)NS(=O)(=O)c1ccc2c(c1)CCC(=O)N2 (stereo not given),0.5% (inactive)
12,COc1ccc(N2CCN(S(=O)(=O)CCNC(=O)COc3ccccc3OC)CC2)cc1,-4.1% (inactive)
13,COc1ccc(NC2=NCCCCC2)cc1,-4.3% (inactive)
14,CC(Nc1cccnc1)=C(C#N)C#N,-7.7% (inactive)
15,C(=C\c1ccccc1)/CSc1nnc(-c2cnccn2)n1Cc1ccco1,16.2% (inactive)
16,CN(C)S(=O)(=O)c1ccc(NC(=O)N2CCN(c3ccccc3)CC2)cc1,22.3% (inactive)
17,O=C(c1cnccn1)N(Cc1cccs1)C1(C(=O)NC2CCCC2)CCCCC1,30.1% (inactive)
18,CNC(=O)/C(C#N)=C/c1ccc(-c2nc3ccccc3s2)o1,169% (active)
19,Cn1c2ccccc2c(=O)c2ccc(C#CC3(N)CCCCC3)cc21,-3.1% (inactive)
20,CCC(C)(C(=O)NC1CCCCC1)N(Cc1ccco1)C(=O)c1ccc2c(c1)OCO2 (stereo not given),1.2% (inactive)
21,O=C(NCC1CCCO1)C1CC(=O)N(c2cccc(Cl)c2)C1 (stereo not given),5.7% (inactive)
22,COC(=O)c1ccc(NC(=S)N(Cc2cccnc2)Cc2ccco2)cc1,-0.8% (inactive)
23,Oc1cccc(C(O)CNCc2ccc(OCc3ccc(Cl)cc3Cl)cc2)c1 (stereo not given),103% (active)

row,Structure (SMILES),activation
1,N#Cc1ccc(-c2ccc(F)cc2)nc1SCC(=O)Nc1sc2c(c1C#N)CCC2,-1% (inactive)
2,Nc1ccc2nc(SCC(=O)c3ccccc3)sc2c1,-1.7% (inactive)
3,Cc1cccc(C(C)C)c1NC(=O)c1ccc(COc2ccc3c(C)cc(=O)oc3c2)cc1,3.9% (inactive)
4,O=C(CSc1nc2ccc([N+](=O)[O-])cc2[nH]1)c1ccc2ccccc2c1,-0.1% (inactive)
5,CC(N=C(NC#N)Nc1ccncc1)C(C)(C)C (stereo not given),-0.9% (inactive)
6,Cc1ccc(N2CC(C(=O)N3CCCCCC3)CC2=O)cc1 (stereo not given),1.5% (inactive)
7,Cc1ccc(O)c(C(=O)c2cnn(C(=O)COc3ccc(Cl)cc3)c2)c1,0.1% (inactive)
8,COc1ccc(-c2ccc(C#N)c(SCC(=O)Nc3sc4c(c3C#N)CCC4)n2)cc1,-2.3% (inactive)
9,O=C(Cc1ccccc1)c1c[nH]c(C(=O)NCCCn2ccnc2)c1,1.2% (inactive)
10,CCOc1nc(NC2CCCC2)nc(N2CCC(C)CC2)n1,-3.8% (inactive)
11,CCOc1ccccc1NC=C1C(=O)OC(C)(C)OC1=O,4.4% (inactive)
12,OCCCCNCc1ccc(OCc2ccc(Cl)cc2Cl)cc1,3.1% (inactive)
13,CN(C)/C=C/C(=O)c1ccc(S(=O)(=O)c2ccccc2)cc1,-5% (inactive)
14,COC(=O)CN1C(=O)[C@H]2[C@@H](c3ccc(C)o3)N3C(=O)CN(CCO)C(=O)[C@@]3(Cc3ccccc3)[C@H]2C1=O,5.5% (inactive)
15,Cc1cccc(C(=O)Nc2cccc(C(=O)N/N=C/c3ccc4c(c3)OCO4)c2)c1,-5.3% (inactive)
16,COc1cc(S(=O)(=O)NC2CCCC2)ccc1-n1cnnn1,-0.2% (inactive)
17,Cn1cccc1/C=N/N1CCN(Cc2cccc3ccccc23)CC1,3% (inactive)
18,Cc1cc(=O)cc(C)n1-c1ccc(Cl)cc1,1.5% (inactive)
19,c1ccc(Cn2c(-c3cccs3)nc3nc4ccccc4nc32)cc1,65.7% (active)
20,O=C(NCc1ccccc1)c1ccc(N2C(=O)C3CCCCC3C2=O)cc1 (stereo not given),-2.4% (inactive)
21,O=C(CSc1nnc(-c2ccccn2)n1Cc1ccco1)c1ccc(Cl)cc1,81.9% (inactive)
22,NC1=NC(c2cn[nH]c2-c2ccc(F)cc2)n2c(nc3ccccc32)N1 (stereo not given),0.5% (inactive)
23,Cc1ccccc1NC(=S)N(Cc1cccs1)C1CCCCC1,-6.5% (inactive)

row,Structure (SMILES),activation
1,Cc1cccc2cc(CN(Cc3cccs3)C(c3nnnn3C3CCCC3)C(C)C)c(=O)[nH]c12 (stereo not given),66% (active)
2,Cc1c(NC(=O)c2cccc(S(=O)(=O)N3CCOCC3)c2)c(=O)n(-c2ccccc2)n1C,-7.9% (inactive)
3,COc1ccc(C)cc1NC(=O)CSc1nnc(-c2ccccn2)n1Cc1ccco1,1.2% (inactive)
4,Cc1ccc(OC(C)c2nnc(N)s2)cc1Cl (stereo not given),-0.5% (inactive)
5,CCOC(=O)N1CCC(N(CCOC)C(=O)Nc2ccc(Cl)c(Cl)c2)CC1,-4.1% (inactive)
6,CCNS(=O)(=O)c1ccc(CCC(=O)Nc2ccccc2C(=O)OC)cc1,-1.4% (inactive)
7,COc1cc(/C=N/Nc2ccc(C(F)(F)F)cn2)cc(OC)c1O,-5% (inactive)
8,CC(CNC(=O)c1ccc2c(c1)OCO2)c1ccc([N+](=O)[O-])cc1 (stereo not given),-4.6% (inactive)
9,Cc1ccc2c(CC(=O)NCC3COc4ccccc4O3)coc2c1 (stereo not given),-4.2% (inactive)
10,CC[C@@H](C(=O)[C@@H](C)[C@@H](O)[C@H](C)CCc1ccc(C)c(O)c1C(=O)O)[C@H]1O[C@](CC)([C@H]2CC[C@](O)(CC)[C@H](C)O2)C[C@@H]1C,83.4% (active)
11,COc1ccc(OCC(=O)NNC(=O)C2CCCO2)cc1 (stereo not given),8.8% (inactive)
12,CC(=O)Nc1ccc(N/C=C/C(=O)c2ccccc2)cc1,-0.7% (inactive)
13,COC(=O)C1=CN(CC2CCCO2)C=C(C(=O)OC)C1c1ccsc1 (stereo not given),-4.3% (inactive)
14,O=C(C(Cc1ccccc1)n1cccc1)N1CCN(c2ccccc2)CC1 (stereo not given),-3.7% (inactive)
15,Cc1cccc(N2CCN(C(=O)C(Cc3ccccc3)n3cccc3)CC2)c1C (stereo not given),81% (inactive)
16,Cc1nnc(SCC(=O)N2c3ccccc3CC2C)[nH]c1=O (stereo not given),7.1% (inactive)
17,CCOC(=O)c1ccccc1N/C=C1\CCCC1=O,0.9% (inactive)
18,O=C(c1ccc(Cl)cc1)N(Cc1ccccc1F)N1C(=O)CCCC1=O,-0.9% (inactive)
19,CC(=O)N(Cc1ccco1)C1(C(=O)NC2CCCCC2)CCCCC1,2.1% (inactive)
20,COc1ccc(OC)c(NC(=O)c2ccc(CSc3ncccn3)cc2)c1,-7.7% (inactive)
21,CCn1c(=O)c(-c2ccccc2)c(O)c2ccccc21,1.3% (inactive)
